For 36 targets, log2 fold change results are on record in the supplement of paper PMC10849652.

The full data set covers some 7,900 targets. This sample favours those with a hit. About 0.6% of all pairs of compound and target were hits.

Chain of UniProt Q7Z392 (Q7Z392 whole entry, looked up): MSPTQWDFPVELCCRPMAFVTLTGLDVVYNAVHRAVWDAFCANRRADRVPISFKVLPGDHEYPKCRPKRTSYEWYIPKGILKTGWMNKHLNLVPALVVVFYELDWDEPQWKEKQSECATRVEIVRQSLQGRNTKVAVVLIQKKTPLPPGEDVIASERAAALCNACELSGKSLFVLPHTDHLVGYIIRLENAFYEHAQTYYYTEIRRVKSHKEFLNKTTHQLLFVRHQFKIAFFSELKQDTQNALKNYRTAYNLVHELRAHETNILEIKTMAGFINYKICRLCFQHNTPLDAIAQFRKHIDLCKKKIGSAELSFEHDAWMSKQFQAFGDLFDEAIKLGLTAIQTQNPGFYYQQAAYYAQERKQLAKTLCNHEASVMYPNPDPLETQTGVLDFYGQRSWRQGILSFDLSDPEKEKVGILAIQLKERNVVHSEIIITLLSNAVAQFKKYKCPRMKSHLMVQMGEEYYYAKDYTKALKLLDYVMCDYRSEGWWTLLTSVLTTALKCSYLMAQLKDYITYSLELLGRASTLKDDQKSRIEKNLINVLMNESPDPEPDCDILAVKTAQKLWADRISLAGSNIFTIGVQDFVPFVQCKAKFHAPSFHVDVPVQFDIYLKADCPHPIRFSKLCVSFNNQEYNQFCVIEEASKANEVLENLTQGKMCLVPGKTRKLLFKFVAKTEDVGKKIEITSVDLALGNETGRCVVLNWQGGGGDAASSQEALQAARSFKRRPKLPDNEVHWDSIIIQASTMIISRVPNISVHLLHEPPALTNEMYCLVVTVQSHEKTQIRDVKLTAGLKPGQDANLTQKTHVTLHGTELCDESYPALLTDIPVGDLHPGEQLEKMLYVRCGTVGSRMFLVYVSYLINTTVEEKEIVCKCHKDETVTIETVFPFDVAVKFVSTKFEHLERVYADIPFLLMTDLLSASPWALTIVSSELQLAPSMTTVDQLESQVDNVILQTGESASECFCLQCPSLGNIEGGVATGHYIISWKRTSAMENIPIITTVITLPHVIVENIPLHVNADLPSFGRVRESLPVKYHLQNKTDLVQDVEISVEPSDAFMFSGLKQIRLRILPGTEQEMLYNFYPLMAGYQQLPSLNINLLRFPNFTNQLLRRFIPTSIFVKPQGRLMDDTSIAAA
Chain of UniProt Q96AJ9 (Q96AJ9 whole entry, looked up): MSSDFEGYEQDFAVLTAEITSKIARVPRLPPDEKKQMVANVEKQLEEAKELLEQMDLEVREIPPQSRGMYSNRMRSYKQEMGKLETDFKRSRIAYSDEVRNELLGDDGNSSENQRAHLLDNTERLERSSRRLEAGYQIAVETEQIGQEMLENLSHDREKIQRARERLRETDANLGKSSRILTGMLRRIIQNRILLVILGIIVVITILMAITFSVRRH
Chain of UniProt Q96AX1 (Q96AX1 whole entry, looked up): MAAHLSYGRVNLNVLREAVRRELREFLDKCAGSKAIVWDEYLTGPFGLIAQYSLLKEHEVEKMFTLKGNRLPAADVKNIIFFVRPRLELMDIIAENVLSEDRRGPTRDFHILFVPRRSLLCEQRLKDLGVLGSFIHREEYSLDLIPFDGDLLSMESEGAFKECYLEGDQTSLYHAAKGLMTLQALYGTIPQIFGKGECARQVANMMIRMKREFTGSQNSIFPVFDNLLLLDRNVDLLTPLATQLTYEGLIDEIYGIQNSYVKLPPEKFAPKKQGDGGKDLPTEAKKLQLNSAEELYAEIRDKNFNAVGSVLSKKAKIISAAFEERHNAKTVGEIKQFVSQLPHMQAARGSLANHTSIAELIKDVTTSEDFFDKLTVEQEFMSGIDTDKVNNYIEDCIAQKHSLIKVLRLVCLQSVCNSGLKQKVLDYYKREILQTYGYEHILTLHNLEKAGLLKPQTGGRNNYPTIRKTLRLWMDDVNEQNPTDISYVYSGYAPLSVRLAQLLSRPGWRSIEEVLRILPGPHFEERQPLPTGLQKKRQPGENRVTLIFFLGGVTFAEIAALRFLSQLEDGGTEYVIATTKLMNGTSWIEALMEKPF
Chain of UniProt P54578 (P54578 whole entry, looked up): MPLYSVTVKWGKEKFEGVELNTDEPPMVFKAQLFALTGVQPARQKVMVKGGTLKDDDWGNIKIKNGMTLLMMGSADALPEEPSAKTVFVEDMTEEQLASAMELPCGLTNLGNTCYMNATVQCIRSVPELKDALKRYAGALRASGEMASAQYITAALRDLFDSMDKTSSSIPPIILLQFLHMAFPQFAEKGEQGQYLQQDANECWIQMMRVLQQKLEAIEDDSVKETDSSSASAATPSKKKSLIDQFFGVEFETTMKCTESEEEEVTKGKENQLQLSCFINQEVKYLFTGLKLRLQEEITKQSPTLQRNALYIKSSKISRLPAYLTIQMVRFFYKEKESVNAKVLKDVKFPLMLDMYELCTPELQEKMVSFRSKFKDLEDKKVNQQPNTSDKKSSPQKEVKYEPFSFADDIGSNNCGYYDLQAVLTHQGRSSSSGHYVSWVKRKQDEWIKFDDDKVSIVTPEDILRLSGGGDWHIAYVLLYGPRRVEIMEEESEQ
Chain of UniProt Q6VEQ5 (Q6VEQ5 whole entry, looked up): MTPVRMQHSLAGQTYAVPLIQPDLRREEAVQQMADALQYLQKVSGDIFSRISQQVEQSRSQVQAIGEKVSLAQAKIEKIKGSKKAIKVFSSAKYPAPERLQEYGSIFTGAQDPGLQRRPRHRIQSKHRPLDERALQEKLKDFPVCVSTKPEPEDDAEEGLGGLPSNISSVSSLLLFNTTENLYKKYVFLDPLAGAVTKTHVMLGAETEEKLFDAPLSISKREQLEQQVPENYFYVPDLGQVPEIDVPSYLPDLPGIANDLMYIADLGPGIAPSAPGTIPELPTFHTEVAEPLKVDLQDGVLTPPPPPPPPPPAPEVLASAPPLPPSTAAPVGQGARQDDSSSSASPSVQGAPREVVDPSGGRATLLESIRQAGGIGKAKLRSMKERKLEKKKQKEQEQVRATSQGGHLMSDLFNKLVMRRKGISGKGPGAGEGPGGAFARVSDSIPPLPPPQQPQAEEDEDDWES
Chain of UniProt Q99986 (Q99986 whole entry, looked up): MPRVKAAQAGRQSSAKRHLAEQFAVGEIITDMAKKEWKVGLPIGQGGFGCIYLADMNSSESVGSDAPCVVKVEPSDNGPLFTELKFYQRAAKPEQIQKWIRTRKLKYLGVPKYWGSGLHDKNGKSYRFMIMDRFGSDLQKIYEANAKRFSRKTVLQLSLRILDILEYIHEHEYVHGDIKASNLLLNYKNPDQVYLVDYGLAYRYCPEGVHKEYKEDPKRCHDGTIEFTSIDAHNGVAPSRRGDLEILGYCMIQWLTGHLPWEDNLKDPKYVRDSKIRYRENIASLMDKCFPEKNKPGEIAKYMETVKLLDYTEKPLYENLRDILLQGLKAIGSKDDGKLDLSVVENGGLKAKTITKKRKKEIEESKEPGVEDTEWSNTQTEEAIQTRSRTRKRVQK
Chain of UniProt Q96K49 (Q96K49 whole entry, looked up): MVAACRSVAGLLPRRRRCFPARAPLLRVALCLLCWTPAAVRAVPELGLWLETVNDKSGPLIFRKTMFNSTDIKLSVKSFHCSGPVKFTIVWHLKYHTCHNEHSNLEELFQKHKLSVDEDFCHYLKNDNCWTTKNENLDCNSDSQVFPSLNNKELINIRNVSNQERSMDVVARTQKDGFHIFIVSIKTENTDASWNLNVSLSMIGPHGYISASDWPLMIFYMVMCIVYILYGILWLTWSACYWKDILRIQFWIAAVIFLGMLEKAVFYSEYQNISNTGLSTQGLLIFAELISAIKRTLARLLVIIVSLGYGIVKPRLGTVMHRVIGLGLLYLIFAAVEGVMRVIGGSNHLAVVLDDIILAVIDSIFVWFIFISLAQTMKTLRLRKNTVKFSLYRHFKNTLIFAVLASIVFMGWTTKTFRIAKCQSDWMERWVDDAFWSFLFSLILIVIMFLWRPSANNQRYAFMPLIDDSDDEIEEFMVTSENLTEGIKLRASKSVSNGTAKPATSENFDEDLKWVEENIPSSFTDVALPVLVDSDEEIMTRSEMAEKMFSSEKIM
Chain of UniProt P30291 (P30291 whole entry, looked up): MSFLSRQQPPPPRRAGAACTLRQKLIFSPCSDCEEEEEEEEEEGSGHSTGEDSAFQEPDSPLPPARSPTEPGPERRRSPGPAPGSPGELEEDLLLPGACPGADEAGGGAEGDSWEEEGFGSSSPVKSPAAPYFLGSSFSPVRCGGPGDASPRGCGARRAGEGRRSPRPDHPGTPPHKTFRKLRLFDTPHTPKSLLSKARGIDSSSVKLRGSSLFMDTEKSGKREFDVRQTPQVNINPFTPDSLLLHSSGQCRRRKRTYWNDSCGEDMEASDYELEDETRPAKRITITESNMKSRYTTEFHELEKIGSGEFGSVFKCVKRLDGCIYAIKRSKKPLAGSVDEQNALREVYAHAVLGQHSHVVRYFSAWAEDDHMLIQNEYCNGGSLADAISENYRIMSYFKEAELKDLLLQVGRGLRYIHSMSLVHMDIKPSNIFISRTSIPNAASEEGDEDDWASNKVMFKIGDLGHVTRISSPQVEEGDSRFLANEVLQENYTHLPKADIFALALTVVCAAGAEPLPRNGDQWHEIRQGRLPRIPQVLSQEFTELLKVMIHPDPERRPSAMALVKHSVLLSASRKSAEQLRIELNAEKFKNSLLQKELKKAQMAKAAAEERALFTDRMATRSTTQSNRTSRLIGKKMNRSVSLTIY
Chain of UniProt P07951 (P07951 whole entry, looked up): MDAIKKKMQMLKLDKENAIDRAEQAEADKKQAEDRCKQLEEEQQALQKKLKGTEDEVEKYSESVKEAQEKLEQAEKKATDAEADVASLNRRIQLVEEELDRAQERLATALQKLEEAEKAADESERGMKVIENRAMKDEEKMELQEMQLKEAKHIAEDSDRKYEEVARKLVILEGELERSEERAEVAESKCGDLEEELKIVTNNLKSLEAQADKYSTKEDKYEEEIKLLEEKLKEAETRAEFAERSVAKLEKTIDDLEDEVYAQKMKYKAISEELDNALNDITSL
Chain of UniProt Q9P0T7 (Q9P0T7 whole entry, looked up): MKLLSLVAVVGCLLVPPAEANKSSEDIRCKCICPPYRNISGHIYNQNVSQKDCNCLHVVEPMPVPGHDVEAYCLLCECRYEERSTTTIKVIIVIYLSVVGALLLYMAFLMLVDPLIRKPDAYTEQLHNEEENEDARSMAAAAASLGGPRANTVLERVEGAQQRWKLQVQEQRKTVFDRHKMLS

Compound in one experiment: Cc1ccc(-n2nc(C(C)(C)C)cc2NC(=O)Nc2ccc(OCCN3CCOCC3)c3ccccc23)cc1 [doramapimod]
As to the kind of experiment: log2 fold change, soluble protein after heating vs DMSO (PISA); higher = thermal stabilisation; K562 cells, 10 uM, 30 min; active = over 0.2 and 3.5 SD of the protein, either way, in both replicates (recomputed). In outline: (§1)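 K562 cells at 2×10^6 cells/mL were given 10 μM compound for 30 min. Aliquots then went through 3 min of heating across 48°C-58°C, were pooled, and were extracted in PBS with 0.5% NP-40 at 4°C, and the supernatant after 21,000xg for 90 min was quantified by TMTpro 16plex LC-MS/MS with channel sums equalised. Thermal stability relative to control samples, from duplicates, is given as log2 fold change.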
Consider VPS18 (UniProt Q9P253), for which the log2 fold change was -0.014 (inactive). With TRAPPC11 (UniProt Q7Z392), the log2 fold change is 0.028 (inactive). Regarding VDAC1 (UniProt P21796), the log2 fold change was -0.024 (inactive).

TNPO1 (UniProt Q92973): the log2 fold change is -0.034 (inactive). Same read-out and setting: the figure for UGDH (UniProt O60701) is -0.106 (inactive); for UCHL5 (UniProt Q9Y5K5) it is -0.015 (inactive).

Regarding TP53BP1 isoform 2 (UniProt Q12888), the log2 fold change is 0.036 (inactive). On the same count and under the same terms, the same measure for VRK1 (UniProt Q99986): -0.075 (inactive); for WEE1 (UniProt P30291): 0.026 (inactive). Take VTI1A (UniProt Q96AJ9): the log2 fold change is 0.054 (inactive). WASHC2A (UniProt Q641Q2): the log2 fold change is 0.062 (inactive).

For the target TMEM9 (UniProt Q9P0T7), the log2 fold change was 0.048 (inactive). As for VPS33A (UniProt Q96AX1), the log2 fold change is -0.017 (inactive). Take TMEM70 (UniProt Q9BUB7): the log2 fold change was -0.017 (inactive). Take XRCC5 (UniProt P13010): the log2 fold change was 0.064 (inactive). For the target TRAPPC3 (UniProt O43617), the log2 fold change was -0.008 (inactive). Still for that read-out and setting: the figure for TNPO3 (UniProt Q9Y5L0) is -0.046 (inactive); for TPM2 (UniProt P07951) it is 0.059 (inactive).

Regarding UBE4B isoform 4 (UniProt O95155), the log2 fold change was -0.048 (inactive).

For USP14 (UniProt P54578), the log2 fold change is 0.002 (inactive).

As for VPS50 (UniProt Q96JG6), the log2 fold change is -0.032 (inactive).

For TMEM87B (UniProt Q96K49), the log2 fold change was -0.059 (inactive). TMEM263 (UniProt Q8WUH6): the log2 fold change was -0.075 (inactive). For the target TYW1 (UniProt Q9NV66), the log2 fold change is 0.008 (inactive).

For VPS33B (UniProt Q9H267), the log2 fold change was -0.01 (inactive).

In the case of TMEM164 (UniProt Q5U3C3), the log2 fold change is 0.091 (inactive). Regarding WASH2P (UniProt Q6VEQ5), the log2 fold change is 0.041 (inactive).

With TOMM5 isoform 2 (UniProt Q8N4H5), the log2 fold change was -0.078 (inactive). Consider TRIP10 isoform 2 (UniProt Q15642), for which the log2 fold change was -0.035 (inactive). Regarding TMEM106B (UniProt Q9NUM4), the log2 fold change is 0.014 (inactive).

For TMTC3 (UniProt Q6ZXV5), the log2 fold change is 0.018 (inactive). Regarding USP24 (UniProt Q9UPU5), the log2 fold change was -0.041 (inactive).

Turning to VWA8 (UniProt A3KMH1), the log2 fold change is -0.041 (inactive).

For the target UBLCP1 (UniProt Q8WVY7), the log2 fold change is -0.061 (inactive). Regarding VARS2, A0A0G2JL52, the log2 fold change is 0.048 (inactive). Regarding TRMT10A (UniProt Q8TBZ6), the log2 fold change was -0.023 (inactive).

Compound in a further experiment: Cc1ccc(C(=O)N(CCCN)[C@@H](c2nc3cc(Cl)ccc3c(=O)n2Cc2ccccc2)C(C)C)cc1 [ispinesib]
Described as above. In outline:
as §1
Consider VPS18 (UniProt Q9P253), for which the log2 fold change is -0.203 (inactive). As for TRAPPC11 (UniProt Q7Z392), the log2 fold change is -0.079 (inactive). Regarding VDAC1 (UniProt P21796), the log2 fold change is 0.034 (inactive).

For TNPO1 (UniProt Q92973), the log2 fold change is -0.113 (inactive). Same read-out and setting: the same measure for UGDH (UniProt O60701): 0.165 (inactive). For the target UCHL5 (UniProt Q9Y5K5), the log2 fold change is -0.056 (inactive). Take TP53BP1 isoform 2 (UniProt Q12888): the log2 fold change was 0.002 (inactive). For the target VRK1 (UniProt Q99986), the log2 fold change was -0.077 (inactive).

Regarding WEE1 (UniProt P30291), the log2 fold change was 0.046 (inactive). In the case of VTI1A (UniProt Q96AJ9), the log2 fold change was -0.237 (inactive). WASHC2A (UniProt Q641Q2): the log2 fold change was -0.229 (inactive). As to TMEM9 (UniProt Q9P0T7), the log2 fold change was -0.093 (inactive).

Turning to VPS33A (UniProt Q96AX1), the log2 fold change is -0.154 (inactive). TMEM70 (UniProt Q9BUB7): the log2 fold change was -0.243 (inactive). XRCC5 (UniProt P13010): the log2 fold change is -0.16 (inactive).

As for TRAPPC3 (UniProt O43617), the log2 fold change was -0.023 (inactive). Consider TNPO3 (UniProt Q9Y5L0), for which the log2 fold change is 0.008 (inactive). On to TPM2 (UniProt P07951), for which the log2 fold change was 0.122 (inactive). On to UBE4B isoform 4 (UniProt O95155), for which the log2 fold change is 0 (inactive). On the same count and under the same terms, the same measure for USP14 (UniProt P54578): 0.017 (inactive); for VPS50 (UniProt Q96JG6): -0.023 (inactive). Regarding TMEM87B (UniProt Q96K49), the log2 fold change is -0.406 (active). Consider TMEM263 (UniProt Q8WUH6), for which the log2 fold change is -0.936 (active). As for TYW1 (UniProt Q9NV66), the log2 fold change is 0.179 (inactive). Same read-out and setting: the figure for VPS33B (UniProt Q9H267) is -0.149 (inactive).

For WASH2P (UniProt Q6VEQ5), the log2 fold change is -0.358 (active).

Regarding TOMM5 isoform 2 (UniProt Q8N4H5), the log2 fold change is -0.051 (inactive). For the target TRIP10 isoform 2 (UniProt Q15642), the log2 fold change was 0.309 (inactive). As for TMTC3 (UniProt Q6ZXV5), the log2 fold change was -0.188 (inactive).

Turning to USP24 (UniProt Q9UPU5), the log2 fold change was 0.115 (inactive). VWA8 (UniProt A3KMH1): the log2 fold change is -0.221 (inactive). For the target UBLCP1 (UniProt Q8WVY7), the log2 fold change was 0.126 (inactive). On to VARS2, A0A0G2JL52, for which the log2 fold change was -0.244 (active).

On to TRMT10A (UniProt Q8TBZ6), for which the log2 fold change is 0.028 (inactive).
